Each structure is given as a SMILES string. Results filed as inconclusive are left out. A number with no mark means an inactive call. Active and inactive are the calls of the source. The call rests on the fitted dose curve; in most records, active means well fitted cell-killing curve with a large enough effect; inconclusive means small, poorly fitted or top-dose-only effect; inactive means no such curve, though single readings can be large or run the other way.
On the % scale 0 is the no-effect control and ±100 the full control effect; potency means the concentration at half of the fitted maximal effect.

This assay is described as follows: qHTS of pediatric cancer cell lines to identify multiple opportunities for drug repurposing: Primary screen for Saos-2 cells (AID 1347097). Further: nearly all actives have a fitted effect of over 40% in size. To be noted: Saos-2 viability, CellTiter-Glo ATP luminescence, 48 h; series mostly up to 46 µM; activity change, negative = cytotoxic: at the top concentration. In short, it runs like this: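 500-1,000 cells/well; 5 h pre-incubation 37 °C/5% CO2; compound pinned; 48 h; CellTiter-Glo, 15 min RT; luminescence. MIPE 11-pt from 0.78 nM, NPC 8-pt from 0.59 nM final. Bortezomib 2.3 µM final as positive control.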
A general note: Quantitative high-throughput screening tests each substance at several concentrations.
Consider `CN(C)[C@@H](CCOc1cccc2ccccc12)c1ccccc1`, for which the Potency was 26.4 µM (active). On to `CC(C)c1nc(CN(C)C(=O)N[C@H](C(=O)N[C@@H](Cc2ccccc2)C[C@H](O)[C@H](Cc2ccccc2)NC(=O)OCc2cncs2)C(C)C)cs1`, for which the “activity change, negative = cytotoxic” value was -17.5%. `CC(=O)N1CCN(c2ccc(OC[C@H]3CO[C@](Cn4ccnc4)(c4ccc(Cl)cc4Cl)O3)cc2)CC1`: the Potency was 33.2 µM (active). Turning to `COC(=O)C1=C(C)NC(C)=C(C(=O)OC(C)C)C1c1cccc2nonc12` (stereo unspecified), the “activity change, negative = cytotoxic” value is -23.5%. Turning to `CN(C)c1ccc(O)c2c1C[C@H]1C[C@H]3[C@H](N(C)C)C(=O)C(C(N)=O)=C(O)[C@@]3(O)C(=O)C1=C2O`, the “activity change, negative = cytotoxic” value is 52.5%. With `Cc1cc2cc3c(C)cc(=O)oc3c(C)c2o1`, the “activity change, negative = cytotoxic” value is -12.6%.

On to `C=C(c1ccc(C(=O)O)cc1)c1cc2c(cc1C)C(C)(C)CCC2(C)C`, for which the “activity change, negative = cytotoxic” value is -13.5%. Regarding `C[C@H](Cn1cnc2c(N)ncnc21)OCP(=O)(O)O`, the “activity change, negative = cytotoxic” value was 45.4%. Consider `CCCc1cc(=O)[nH]c(=S)[nH]1`, for which the Potency entry is “inactive”. `Nc1nc(N)c(N=O)c(OCC2CCCCC2)n1`: the Potency was 18.7 µM (active). Regarding `CCN(CC)CCOc1ccc(Cc2ccccc2)cc1`, the Potency entry was “inactive”. For `Cc1cc(Cl)ccc1OCCCC(=O)NO`, the Potency is 11.8 µM (active). Turning to `O=C(NC(Cc1cc(=O)[nH]c2ccccc12)C(=O)O)c1ccc(Cl)cc1` (stereo unspecified), the “activity change, negative = cytotoxic” value is 38.1%. Regarding `CCOC(=O)C(C)Oc1cccc2c(=O)n(CC(=O)Nc3ccc4c(c3)OCCO4)ccc12` (stereo unspecified), the “activity change, negative = cytotoxic” value is -15.8%. Same read-out and setting: under `O=C(c1ccccc1)c1ccc2n1CCC2C(=O)O` (stereo unspecified) stands 10.6%; under `Nc1nc(Cl)nc2c1ncn2[C@H]1C[C@H](O)[C@@H](CO)O1`, -11.6%.

For `CCCCCCCCOc1ccccc1C(=O)Nc1ccc(C(=O)OCC[N+](C)(CC)CC)cc1`, the Potency is 29.6 µM (active). Turning to `Cc1cc(O)c2c(c1)C(=O)c1cc(O)cc(O)c1C2=O`, the “activity change, negative = cytotoxic” value is -18.1%. Take `c1ccc2[nH]c(-c3cscn3)nc2c1`: the Potency result is “inactive”. Regarding `O=C(CCc1ccc(O)cc1)c1c(O)cc(O)cc1O`, the “activity change, negative = cytotoxic” value is -20.4%. As to `COC1=C(OC)C(=O)C(CCCCCCCCCCO)=C(C)C1=O`, the “activity change, negative = cytotoxic” value is 2.68%. For `Cc1cc(C2CCCCC2)n(O)c(=O)c1`, the Potency is 21.1 µM (active). As for `O=c1ccc2ccc(O)c(O)c2o1`, the “activity change, negative = cytotoxic” value is -6.08%. On to `COc1cc(C(C)=O)ccc1OCCCN1CCC(c2noc3cc(F)ccc23)CC1`, for which the Potency result was “inactive”. As for `OC(CN1CCN(c2cccc(Cl)c2)CC1)C(c1ccccc1)c1ccccc1` (stereo unspecified), the Potency was 18.7 µM (active).

Take `C[C@H](Cc1ccc(O)c(O)c1)[C@@H](C)Cc1ccc(O)c(O)c1`: the Potency is 29.6 µM (active).

For the origin of these results see PubChem BioAssay (NCATS).
